Measurements published in the supplement of paper PMC12282887.
± gives the standard deviation of the averaged measurements.

Tests used:
Experiment in all cases: promoter activity interaction Z-score (Lux/OD deviation from empty-vector control); higher = stronger promoter induction by the compound
[1] = system: E. coli BW25113 acrABp lux reporter
Method in brief: (§1)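 Every compound was given at four 1:2 dilutions, in biological duplicates, to E. coli BW25113 carrying low-copy luxCDABE promoter reporters in wild-type or single-gene deletion backgrounds. Growth in 40 µl LB Lennox in 384-well plates at 37°C was followed by OD600 and luminescence readings every 30 min for 12 h, integrated over 0–8 h for wild type and 1–9 h for deletion strains, with wells below 10% of the median growth value excluded. Scores are Z-transformed residuals of growth-normalised luminescence fitted against a control.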

[2] = system: E. coli BW25113 micFp lux reporter
Method in brief: as §1

[3] = system: E. coli BW25113 ompFp lux reporter
Method in brief: as §1

[4] = system: E. coli BW25113 robp lux reporter
Method in brief: as §1

[5] = system: E. coli BW25113 soxSp lux reporter
Method in brief: as §1

[6] = system: E. coli BW25113 tolCp lux reporter
Method in brief: as §1

[7] = 18 µg/ml, genetic background: wild type
[8] = 18 µg/ml, genetic background: ΔmarA
[9] = 18 µg/ml, genetic background: Δrob
[10] = 18 µg/ml, genetic background: ΔsoxS
[11] = 36.1 µg/ml, genetic background: wild type
[12] = 36.1 µg/ml, genetic background: ΔmarA
[13] = 36.1 µg/ml, genetic background: Δrob
[14] = 36.1 µg/ml, genetic background: ΔsoxS
[15] = 72.1 µg/ml, genetic background: wild type
[16] = 72.1 µg/ml, genetic background: ΔmarA
[17] = 72.1 µg/ml, genetic background: Δrob
[18] = 72.1 µg/ml, genetic background: ΔsoxS
[19] = 144.2 µg/ml, genetic background: wild type
[20] = 144.2 µg/ml, genetic background: ΔmarA
[21] = 144.2 µg/ml, genetic background: Δrob
[22] = 144.2 µg/ml, genetic background: ΔsoxS

**Q.** Which results are given for C[C@]12CC[C@H]3[C@@H](CCC4=CC(=O)CC[C@@]43C)[C@@H]1CC[C@@H]2O [Testosterone]?
**A.** promoter activity interaction Z-score [1, 7]: -0.445 ± 0.074; promoter activity interaction Z-score [1, 8]: -0.76 ± 0.16; promoter activity interaction Z-score [1, 9]: -0.613 ± 0.11; promoter activity interaction Z-score [1, 10]: -0.272 ± 0.23; promoter activity interaction Z-score [1, 11]: -0.494 ± 0.042; promoter activity interaction Z-score [1, 12]: -1.03 ± 1.1; promoter activity interaction Z-score [1, 13]: -0.524 ± 0.2; promoter activity interaction Z-score [1, 14]: -0.556 ± 0.063; promoter activity interaction Z-score [1, 15]: -0.447 ± 0.14; promoter activity interaction Z-score [1, 16]: 0.264 ± 0.87; promoter activity interaction Z-score [1, 17]: -0.624 ± 0.12; promoter activity interaction Z-score [1, 18]: -0.489 ± 0.08; promoter activity interaction Z-score [1, 19]: -0.411 ± 0.019; promoter activity interaction Z-score [1, 20]: -0.669 ± 0.41; promoter activity interaction Z-score [1, 21]: -0.643 ± 0.08; promoter activity interaction Z-score [1, 22]: -0.295 ± 0.29; promoter activity interaction Z-score [2, 7]: -0.197 ± 0.0038; promoter activity interaction Z-score [2, 8]: 0.0474 ± 0.038; promoter activity interaction Z-score [2, 9]: -0.0298 ± 0.091; promoter activity interaction Z-score [2, 10]: 0.319 ± 0.18; promoter activity interaction Z-score [2, 11]: -0.14 ± 0.34; promoter activity interaction Z-score [2, 12]: 0.094 ± 0.098; promoter activity interaction Z-score [2, 13]: -0.000736 ± 0.15; promoter activity interaction Z-score [2, 14]: -0.0287 ± 0.15; promoter activity interaction Z-score [2, 15]: 0.142 ± 0.26; promoter activity interaction Z-score [2, 16]: 0.527 ± 0.063; promoter activity interaction Z-score [2, 17]: 0.174 ± 0.16; promoter activity interaction Z-score [2, 18]: 0.257 ± 0.41; promoter activity interaction Z-score [2, 19]: 0.181 ± 0.03; promoter activity interaction Z-score [2, 20]: 0.196 ± 0.089; promoter activity interaction Z-score [2, 21]: 0.202 ± 0.074; promoter activity interaction Z-score [2, 22]: 0.625 ± 0.45; promoter activity interaction Z-score [3, 7]: -0.491 ± 0.12; promoter activity interaction Z-score [3, 8]: -0.598 ± 0.2; promoter activity interaction Z-score [3, 9]: -0.803 ± 0.57; promoter activity interaction Z-score [3, 10]: 0.195 ± 0.35; promoter activity interaction Z-score [3, 11]: -0.432 ± 0.41; promoter activity interaction Z-score [3, 12]: -1.1 ± 0.061; promoter activity interaction Z-score [3, 13]: -0.418 ± 0.62; promoter activity interaction Z-score [3, 14]: -0.713 ± 0.022; promoter activity interaction Z-score [3, 15]: -0.907 ± 0.16; promoter activity interaction Z-score [3, 16]: -0.501 ± 0.28; promoter activity interaction Z-score [3, 17]: -0.424 ± 0.42; promoter activity interaction Z-score [3, 18]: -0.715 ± 0.045; promoter activity interaction Z-score [3, 19]: -0.6982 ± 0.0041; promoter activity interaction Z-score [3, 20]: -0.969 ± 0.097; promoter activity interaction Z-score [3, 21]: -0.395 ± 0.47; promoter activity interaction Z-score [3, 22]: -0.339 ± 0.32; promoter activity interaction Z-score [4, 7]: -0.462 ± 0.23; promoter activity interaction Z-score [4, 8]: -1.03 ± 1.1; promoter activity interaction Z-score [4, 9]: -1.05 ± 0.49; promoter activity interaction Z-score [4, 10]: -0.195 ± 0.39; promoter activity interaction Z-score [4, 11]: -0.445 ± 0.22; promoter activity interaction Z-score [4, 12]: -1.14 ± 0.019; promoter activity interaction Z-score [4, 13]: -0.289 ± 0.96; promoter activity interaction Z-score [4, 14]: -0.498 ± 0.64; promoter activity interaction Z-score [4, 15]: -0.398 ± 0.53; promoter activity interaction Z-score [4, 16]: 0.148 ± 0.41; promoter activity interaction Z-score [4, 17]: -0.438 ± 1; promoter activity interaction Z-score [4, 18]: -0.274 ± 0.099; promoter activity interaction Z-score [4, 19]: -0.102 ± 0.59; promoter activity interaction Z-score [4, 20]: -0.151 ± 0.4; promoter activity interaction Z-score [4, 21]: -0.428 ± 0.35; promoter activity interaction Z-score [4, 22]: 0.0605 ± 0.79; promoter activity interaction Z-score [5, 7]: -0.254 ± 0.24; promoter activity interaction Z-score [5, 8]: -0.0384 ± 0.16; promoter activity interaction Z-score [5, 9]: -0.165 ± 0.23; promoter activity interaction Z-score [5, 10]: -0.0975 ± 0.27; promoter activity interaction Z-score [5, 11]: -0.534 ± 0.01; promoter activity interaction Z-score [5, 12]: -0.3 ± 0.046; promoter activity interaction Z-score [5, 13]: -0.108 ± 0.14; promoter activity interaction Z-score [5, 14]: -0.463 ± 0.35; promoter activity interaction Z-score [5, 15]: -0.459 ± 0.01; promoter activity interaction Z-score [5, 16]: -0.148 ± 0.037; promoter activity interaction Z-score [5, 17]: -0.0584 ± 0.12; promoter activity interaction Z-score [5, 18]: -0.399 ± 0.15; promoter activity interaction Z-score [5, 19]: -0.398 ± 0.075; promoter activity interaction Z-score [5, 20]: -0.389 ± 0.044; promoter activity interaction Z-score [5, 21]: -0.368 ± 0.021; promoter activity interaction Z-score [5, 22]: -0.448 ± 0.076; promoter activity interaction Z-score [6, 7]: 0.0813 ± 0.76; promoter activity interaction Z-score [6, 8]: 0.0835 ± 0.37; promoter activity interaction Z-score [6, 9]: -0.682 ± 0.73; promoter activity interaction Z-score [6, 10]: 0.781 ± 0.5; promoter activity interaction Z-score [6, 11]: 0.191 ± 0.092; promoter activity interaction Z-score [6, 12]: -1.71 ± 0.36; promoter activity interaction Z-score [6, 13]: 0.34 ± 0.48; promoter activity interaction Z-score [6, 14]: -0.587 ± 0.0086; promoter activity interaction Z-score [6, 15]: 0.0036 ± 0.71; promoter activity interaction Z-score [6, 16]: -0.0511 ± 0.6; promoter activity interaction Z-score [6, 17]: 0.112 ± 0.27; promoter activity interaction Z-score [6, 18]: 0.394 ± 0.17; promoter activity interaction Z-score [6, 19]: 0.135 ± 0.34; promoter activity interaction Z-score [6, 20]: -0.734 ± 0.57; promoter activity interaction Z-score [6, 21]: 0.644 ± 0.24; promoter activity interaction Z-score [6, 22]: 0.344 ± 0.27
